Assay results taken from ChEMBL document CHEMBL1961873, “Compounds: GSK PKIS; Assays: Nanosyn kinase panel” (2012).

How the values were obtained:
[1] = target: Sphingosine kinase 1 (Homo sapiens) (UniProt Q9NYA1); settings: at 1 µM;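 also: mean SPHK1 inhibition value reported from the GSK PKIS kinase panel screen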
[2] = target: T1, Sphingosine kinase 2 (Homo sapiens) (UniProt Q9NRA0); settings: at 0.1 µM
T1 sequence (whole entry): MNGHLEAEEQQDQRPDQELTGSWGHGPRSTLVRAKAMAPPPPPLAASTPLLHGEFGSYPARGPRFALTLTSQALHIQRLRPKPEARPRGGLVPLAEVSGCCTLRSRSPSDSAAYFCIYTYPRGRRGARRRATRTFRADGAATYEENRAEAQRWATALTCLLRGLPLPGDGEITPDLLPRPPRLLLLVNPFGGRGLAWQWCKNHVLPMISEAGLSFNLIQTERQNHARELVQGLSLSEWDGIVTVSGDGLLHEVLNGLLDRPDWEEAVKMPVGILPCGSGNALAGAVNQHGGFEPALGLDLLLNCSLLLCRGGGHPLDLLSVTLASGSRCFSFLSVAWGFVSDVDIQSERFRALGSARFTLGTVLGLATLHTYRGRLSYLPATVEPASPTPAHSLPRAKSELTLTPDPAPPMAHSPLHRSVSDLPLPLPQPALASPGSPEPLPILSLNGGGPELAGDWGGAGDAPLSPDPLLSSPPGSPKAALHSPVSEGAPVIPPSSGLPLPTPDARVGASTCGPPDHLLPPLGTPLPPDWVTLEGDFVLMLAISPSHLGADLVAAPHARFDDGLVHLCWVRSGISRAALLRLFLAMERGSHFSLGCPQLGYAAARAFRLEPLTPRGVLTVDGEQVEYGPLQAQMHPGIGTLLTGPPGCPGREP

[3] = target: T1, Sphingosine kinase 2 (Homo sapiens); settings: at 1 µM
[4] = target: Casein kinase II subunit alpha (Homo sapiens) (UniProt P68400); settings: at 0.1 µM
Casein kinase II subunit alpha (Homo sapiens), sequence (P68400 whole entry, looked up): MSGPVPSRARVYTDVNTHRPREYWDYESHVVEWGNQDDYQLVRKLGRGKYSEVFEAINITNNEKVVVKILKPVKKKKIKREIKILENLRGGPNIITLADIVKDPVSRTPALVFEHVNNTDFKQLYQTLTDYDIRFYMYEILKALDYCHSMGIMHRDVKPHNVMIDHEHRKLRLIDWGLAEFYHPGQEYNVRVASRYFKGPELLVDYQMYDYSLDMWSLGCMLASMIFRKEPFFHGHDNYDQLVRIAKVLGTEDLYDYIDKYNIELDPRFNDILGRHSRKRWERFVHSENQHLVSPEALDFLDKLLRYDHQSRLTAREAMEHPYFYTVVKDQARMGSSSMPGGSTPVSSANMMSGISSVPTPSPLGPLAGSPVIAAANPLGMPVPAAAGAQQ

[5] = target: Casein kinase II subunit alpha (Homo sapiens) (UniProt P68400); settings: at 1 µM
[6] = target: T2, Inhibitor of nuclear factor kappa-B kinase subunit alpha (Homo sapiens) (UniProt O15111); settings: at 0.1 µM
T2 sequence (whole entry): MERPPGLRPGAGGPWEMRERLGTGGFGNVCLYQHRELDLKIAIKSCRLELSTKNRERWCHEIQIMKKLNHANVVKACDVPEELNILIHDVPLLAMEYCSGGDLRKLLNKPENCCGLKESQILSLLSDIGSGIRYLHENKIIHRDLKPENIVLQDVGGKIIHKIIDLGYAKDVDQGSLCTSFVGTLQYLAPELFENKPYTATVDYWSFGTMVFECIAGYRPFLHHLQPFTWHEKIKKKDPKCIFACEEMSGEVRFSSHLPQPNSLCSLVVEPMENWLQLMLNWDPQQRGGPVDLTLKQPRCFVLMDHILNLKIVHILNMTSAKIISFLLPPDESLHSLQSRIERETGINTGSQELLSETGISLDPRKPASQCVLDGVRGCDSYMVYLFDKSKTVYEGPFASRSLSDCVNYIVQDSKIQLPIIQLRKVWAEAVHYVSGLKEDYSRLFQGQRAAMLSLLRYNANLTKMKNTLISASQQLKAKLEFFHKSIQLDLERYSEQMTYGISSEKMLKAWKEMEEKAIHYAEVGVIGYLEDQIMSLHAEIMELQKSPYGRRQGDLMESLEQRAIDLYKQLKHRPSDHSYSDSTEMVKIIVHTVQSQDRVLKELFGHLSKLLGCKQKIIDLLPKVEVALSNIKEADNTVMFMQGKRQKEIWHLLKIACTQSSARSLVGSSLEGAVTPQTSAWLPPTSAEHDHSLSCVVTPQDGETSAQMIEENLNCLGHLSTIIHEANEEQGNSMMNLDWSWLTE

[7] = target: T2, Inhibitor of nuclear factor kappa-B kinase subunit alpha (Homo sapiens); settings: at 1 µM
[8] = target: T3, Inhibitor of nuclear factor kappa-B kinase subunit beta (Homo sapiens) (UniProt O14920); settings: at 0.1 µM
T3 sequence (whole entry): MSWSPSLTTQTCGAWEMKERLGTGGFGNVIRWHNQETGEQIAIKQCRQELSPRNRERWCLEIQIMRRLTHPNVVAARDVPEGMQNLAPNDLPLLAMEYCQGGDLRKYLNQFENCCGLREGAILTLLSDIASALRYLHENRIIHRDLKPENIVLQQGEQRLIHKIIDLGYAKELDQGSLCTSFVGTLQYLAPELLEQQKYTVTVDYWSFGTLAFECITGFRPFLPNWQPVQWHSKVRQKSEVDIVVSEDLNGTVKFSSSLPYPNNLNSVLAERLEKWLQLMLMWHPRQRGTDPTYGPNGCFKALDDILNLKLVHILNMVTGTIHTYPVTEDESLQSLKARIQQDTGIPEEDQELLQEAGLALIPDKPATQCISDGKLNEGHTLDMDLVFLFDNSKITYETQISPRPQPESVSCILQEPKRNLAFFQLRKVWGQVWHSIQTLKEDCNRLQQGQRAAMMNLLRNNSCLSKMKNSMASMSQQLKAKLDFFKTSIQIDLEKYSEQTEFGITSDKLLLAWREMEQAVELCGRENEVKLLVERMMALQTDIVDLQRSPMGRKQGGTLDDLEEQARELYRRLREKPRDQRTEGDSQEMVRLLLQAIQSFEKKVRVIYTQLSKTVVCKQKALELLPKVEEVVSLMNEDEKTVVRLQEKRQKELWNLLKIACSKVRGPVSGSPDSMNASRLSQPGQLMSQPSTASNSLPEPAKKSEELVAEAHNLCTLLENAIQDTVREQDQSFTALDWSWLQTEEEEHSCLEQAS

[9] = target: T3, Inhibitor of nuclear factor kappa-B kinase subunit beta (Homo sapiens); settings: at 1 µM
[10] = target: T4, Inhibitor of nuclear factor kappa-B kinase subunit epsilon (Homo sapiens) (UniProt Q14164); settings: at 0.1 µM
T4 sequence (whole entry): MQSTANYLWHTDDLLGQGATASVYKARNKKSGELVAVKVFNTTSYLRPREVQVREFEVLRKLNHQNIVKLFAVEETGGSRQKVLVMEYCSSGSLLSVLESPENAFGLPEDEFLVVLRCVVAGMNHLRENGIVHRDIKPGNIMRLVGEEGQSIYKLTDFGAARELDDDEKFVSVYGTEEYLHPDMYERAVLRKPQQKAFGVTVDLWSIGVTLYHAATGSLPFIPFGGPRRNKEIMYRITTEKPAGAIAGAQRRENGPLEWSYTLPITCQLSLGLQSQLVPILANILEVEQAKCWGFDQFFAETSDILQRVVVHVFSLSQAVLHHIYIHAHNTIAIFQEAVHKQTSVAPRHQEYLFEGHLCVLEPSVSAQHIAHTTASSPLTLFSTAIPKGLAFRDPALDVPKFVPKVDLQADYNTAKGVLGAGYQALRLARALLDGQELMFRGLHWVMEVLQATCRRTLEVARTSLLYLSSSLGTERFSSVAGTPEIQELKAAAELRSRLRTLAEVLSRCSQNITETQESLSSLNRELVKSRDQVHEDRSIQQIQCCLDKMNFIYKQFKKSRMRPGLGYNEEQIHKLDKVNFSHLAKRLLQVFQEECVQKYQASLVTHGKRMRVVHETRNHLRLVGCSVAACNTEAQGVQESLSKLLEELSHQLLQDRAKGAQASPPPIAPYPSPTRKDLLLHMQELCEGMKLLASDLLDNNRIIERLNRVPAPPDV

[11] = target: T4, Inhibitor of nuclear factor kappa-B kinase subunit epsilon (Homo sapiens); settings: at 1 µM
[12] = target: T5, Serine/threonine-protein kinase Nek1 (Homo sapiens) (UniProt Q96PY6); settings: at 0.1 µM
T5 sequence (whole entry): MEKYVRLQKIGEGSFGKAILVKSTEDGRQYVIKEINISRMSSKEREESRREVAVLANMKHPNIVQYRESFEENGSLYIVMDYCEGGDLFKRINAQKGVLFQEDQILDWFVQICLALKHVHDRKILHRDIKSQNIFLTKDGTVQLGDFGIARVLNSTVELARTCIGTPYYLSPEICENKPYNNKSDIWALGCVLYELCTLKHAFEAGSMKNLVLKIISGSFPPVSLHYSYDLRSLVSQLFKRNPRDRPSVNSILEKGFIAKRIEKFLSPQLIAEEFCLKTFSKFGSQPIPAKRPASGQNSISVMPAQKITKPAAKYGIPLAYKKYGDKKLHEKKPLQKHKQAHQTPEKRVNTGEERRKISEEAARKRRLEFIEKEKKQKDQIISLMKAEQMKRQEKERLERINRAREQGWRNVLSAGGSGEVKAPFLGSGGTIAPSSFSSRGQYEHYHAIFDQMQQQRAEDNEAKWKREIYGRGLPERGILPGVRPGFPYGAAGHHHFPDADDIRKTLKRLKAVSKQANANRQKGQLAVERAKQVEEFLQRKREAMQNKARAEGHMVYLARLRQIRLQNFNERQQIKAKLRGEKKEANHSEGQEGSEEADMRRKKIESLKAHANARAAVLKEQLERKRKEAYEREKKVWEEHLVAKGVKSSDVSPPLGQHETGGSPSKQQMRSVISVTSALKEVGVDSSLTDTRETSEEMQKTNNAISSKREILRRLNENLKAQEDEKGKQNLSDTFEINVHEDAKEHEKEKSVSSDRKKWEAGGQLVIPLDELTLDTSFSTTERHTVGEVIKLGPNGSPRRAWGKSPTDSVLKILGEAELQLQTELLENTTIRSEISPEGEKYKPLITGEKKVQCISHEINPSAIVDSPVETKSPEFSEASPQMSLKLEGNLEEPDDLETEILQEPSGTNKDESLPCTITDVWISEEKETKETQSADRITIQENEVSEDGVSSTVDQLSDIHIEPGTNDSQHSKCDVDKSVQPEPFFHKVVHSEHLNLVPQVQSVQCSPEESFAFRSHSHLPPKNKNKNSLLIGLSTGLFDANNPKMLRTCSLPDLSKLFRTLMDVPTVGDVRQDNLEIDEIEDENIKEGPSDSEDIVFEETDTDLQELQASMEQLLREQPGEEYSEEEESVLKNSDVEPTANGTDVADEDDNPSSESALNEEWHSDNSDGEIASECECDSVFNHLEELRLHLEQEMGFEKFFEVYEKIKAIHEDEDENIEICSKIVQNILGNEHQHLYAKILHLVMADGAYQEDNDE

[13] = target: T5, Serine/threonine-protein kinase Nek1 (Homo sapiens); settings: at 1 µM
[14] = target: T6, Serine/threonine-protein kinase Nek2 (Homo sapiens) (UniProt P51955); settings: at 0.1 µM
T6 sequence (whole entry): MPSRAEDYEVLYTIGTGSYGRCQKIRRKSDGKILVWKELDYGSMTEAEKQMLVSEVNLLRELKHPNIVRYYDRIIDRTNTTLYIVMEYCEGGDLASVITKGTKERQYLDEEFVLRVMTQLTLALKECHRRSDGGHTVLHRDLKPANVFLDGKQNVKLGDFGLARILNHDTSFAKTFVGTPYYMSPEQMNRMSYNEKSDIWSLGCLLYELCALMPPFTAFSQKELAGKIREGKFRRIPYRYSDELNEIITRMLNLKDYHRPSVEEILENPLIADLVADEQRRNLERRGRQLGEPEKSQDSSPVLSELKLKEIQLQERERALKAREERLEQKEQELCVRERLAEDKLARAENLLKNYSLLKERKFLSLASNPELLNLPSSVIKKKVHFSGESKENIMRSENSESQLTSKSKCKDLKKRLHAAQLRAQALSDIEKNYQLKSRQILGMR

[15] = target: T6, Serine/threonine-protein kinase Nek2 (Homo sapiens); settings: at 1 µM
[16] = target: Serine/threonine-protein kinase Nek6 (Homo sapiens) (UniProt Q9HC98); settings: at 0.1 µM
Serine/threonine-protein kinase Nek6 (Homo sapiens), sequence (Q9HC98 whole entry): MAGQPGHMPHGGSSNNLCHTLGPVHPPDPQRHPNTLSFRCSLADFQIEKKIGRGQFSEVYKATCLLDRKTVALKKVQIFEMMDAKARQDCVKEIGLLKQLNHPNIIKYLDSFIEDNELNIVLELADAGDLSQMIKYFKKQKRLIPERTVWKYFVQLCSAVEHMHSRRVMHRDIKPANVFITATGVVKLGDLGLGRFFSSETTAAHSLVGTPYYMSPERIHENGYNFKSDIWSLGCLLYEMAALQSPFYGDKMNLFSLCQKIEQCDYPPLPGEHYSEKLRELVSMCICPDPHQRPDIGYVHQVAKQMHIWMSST

[17] = target: Serine/threonine-protein kinase Nek6 (Homo sapiens) (UniProt Q9HC98); settings: at 1 µM
[18] = target: Serine/threonine-protein kinase Nek7 (Homo sapiens) (UniProt Q8TDX7); settings: at 0.1 µM
Serine/threonine-protein kinase Nek7 (Homo sapiens), sequence (Q8TDX7 whole entry, looked up): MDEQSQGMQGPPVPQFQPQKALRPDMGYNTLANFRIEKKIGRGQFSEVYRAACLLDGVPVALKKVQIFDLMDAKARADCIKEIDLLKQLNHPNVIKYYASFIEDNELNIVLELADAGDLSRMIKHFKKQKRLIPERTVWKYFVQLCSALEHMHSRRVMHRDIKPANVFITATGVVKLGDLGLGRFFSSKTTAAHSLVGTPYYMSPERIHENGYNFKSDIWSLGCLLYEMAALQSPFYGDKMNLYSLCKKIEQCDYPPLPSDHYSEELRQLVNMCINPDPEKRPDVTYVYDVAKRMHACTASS

[19] = target: Serine/threonine-protein kinase Nek7 (Homo sapiens) (UniProt Q8TDX7); settings: at 1 µM
[20] = target: T7, Serine/threonine-protein kinase Nek9 (Homo sapiens) (UniProt Q8TD19); settings: at 0.1 µM;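 also: reported value is the mean percent inhibition of NEK9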
T7 sequence (whole entry): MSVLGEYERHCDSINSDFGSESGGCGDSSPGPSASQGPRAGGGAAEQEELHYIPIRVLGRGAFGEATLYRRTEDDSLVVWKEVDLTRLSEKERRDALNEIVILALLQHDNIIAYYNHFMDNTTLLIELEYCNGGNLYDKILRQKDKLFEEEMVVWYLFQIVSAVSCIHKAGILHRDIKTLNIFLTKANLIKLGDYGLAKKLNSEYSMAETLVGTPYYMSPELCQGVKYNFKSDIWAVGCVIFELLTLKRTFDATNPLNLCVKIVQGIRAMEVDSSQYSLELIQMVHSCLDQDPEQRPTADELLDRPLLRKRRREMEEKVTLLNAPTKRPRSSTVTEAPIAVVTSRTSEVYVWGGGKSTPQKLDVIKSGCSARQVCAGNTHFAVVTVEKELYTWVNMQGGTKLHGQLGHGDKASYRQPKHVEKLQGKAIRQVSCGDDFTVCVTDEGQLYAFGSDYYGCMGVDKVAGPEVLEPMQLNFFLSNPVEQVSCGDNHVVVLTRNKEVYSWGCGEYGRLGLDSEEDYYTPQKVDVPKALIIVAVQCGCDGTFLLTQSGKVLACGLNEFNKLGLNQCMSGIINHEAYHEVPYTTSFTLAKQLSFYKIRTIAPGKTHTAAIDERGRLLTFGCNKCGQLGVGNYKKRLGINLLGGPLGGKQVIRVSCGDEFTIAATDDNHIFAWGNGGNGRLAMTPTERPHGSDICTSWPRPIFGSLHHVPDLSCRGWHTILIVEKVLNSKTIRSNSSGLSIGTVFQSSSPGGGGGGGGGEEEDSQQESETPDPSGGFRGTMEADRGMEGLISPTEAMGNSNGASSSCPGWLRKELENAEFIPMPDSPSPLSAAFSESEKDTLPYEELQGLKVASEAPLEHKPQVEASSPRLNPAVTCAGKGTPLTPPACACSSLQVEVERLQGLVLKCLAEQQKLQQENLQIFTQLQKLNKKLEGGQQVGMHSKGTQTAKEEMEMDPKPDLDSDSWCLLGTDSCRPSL

Sphingosine kinase 1 (Homo sapiens), sequence (Q9NYA1 whole entry): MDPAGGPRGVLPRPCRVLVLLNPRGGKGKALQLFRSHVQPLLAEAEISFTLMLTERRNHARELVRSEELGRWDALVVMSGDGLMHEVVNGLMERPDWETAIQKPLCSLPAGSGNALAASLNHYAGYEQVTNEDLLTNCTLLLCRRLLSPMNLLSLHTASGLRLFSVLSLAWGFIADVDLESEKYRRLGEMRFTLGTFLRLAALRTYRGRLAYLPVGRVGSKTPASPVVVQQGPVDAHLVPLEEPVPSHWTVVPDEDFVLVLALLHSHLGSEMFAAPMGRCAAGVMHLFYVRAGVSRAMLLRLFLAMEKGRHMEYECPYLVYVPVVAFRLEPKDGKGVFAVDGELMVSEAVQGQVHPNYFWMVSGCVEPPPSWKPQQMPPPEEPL

Row | Structure (SMILES) | inhibition [1] [%] | inhibition [2] [%] | inhibition [3] [%] | inhibition [4] [%] | inhibition [5] [%] | inhibition [6] [%] | inhibition [7] [%] | inhibition [8] [%] | inhibition [9] [%] | inhibition [10] [%] | inhibition [11] [%] | inhibition [12] [%] | inhibition [13] [%] | inhibition [14] [%] | inhibition [15] [%] | inhibition [16] [%] | inhibition [17] [%] | inhibition [18] [%] | inhibition [19] [%] | inhibition [20] [%]
1 | Cc1ccc(C(=O)NC2CCC2)cc1-c1ccc(C(=O)NCC2CC2)cc1 | -2.08 | 0.15 | -0.32 | 0.14 | -0.02 | 5.36 | 2.23 | 3.94 | 0.66 | 3.52 | 2.96 | 0.93 | 3.06 | 4.6 | 3.71 | -0.33 | 1.33 | 3.14 | 2.04 | 4.75
2 | Fc1ccc(-c2c(-c3ccncc3)nc3n2CCS3)cc1 | 1.66 | 0.08 | 0.64 | 2.23 | 2.3 | 7.58 | 3.05 | 2.88 | 3.75 | 4.09 | 5.11 | 2.32 | 3.2 | 2.33 | 2.6 | -0.57 | 0.48 | 3.63 | 2.47 | 5.56
